# Reference: paper PMC7862700, “An all-to-all approach to the identification of sequence-specific readers for epigenetic DNA modifications on cytosine”
# Key:
# Experiment in all cases: DAPPL (digital affinity profiling via proximity ligation, sequencing); 10 mM Tris-HCl pH 7.5, 50 mM NaCl, 1 mM DTT, 4% glycerol, room temperature, 30 min; GST-TFs on glutathione beads, 16-mer random dsDNA library, 0.1% formaldehyde crosslink after washing; high values mean tight binding
# FLI1 = molecular target: T1, FLI1 (Homo sapiens, UniProt Q01543 1-452); settings: protein: recombinant; tags: N-terminal GST; dsDNA, one strand shown
# T1 sequence: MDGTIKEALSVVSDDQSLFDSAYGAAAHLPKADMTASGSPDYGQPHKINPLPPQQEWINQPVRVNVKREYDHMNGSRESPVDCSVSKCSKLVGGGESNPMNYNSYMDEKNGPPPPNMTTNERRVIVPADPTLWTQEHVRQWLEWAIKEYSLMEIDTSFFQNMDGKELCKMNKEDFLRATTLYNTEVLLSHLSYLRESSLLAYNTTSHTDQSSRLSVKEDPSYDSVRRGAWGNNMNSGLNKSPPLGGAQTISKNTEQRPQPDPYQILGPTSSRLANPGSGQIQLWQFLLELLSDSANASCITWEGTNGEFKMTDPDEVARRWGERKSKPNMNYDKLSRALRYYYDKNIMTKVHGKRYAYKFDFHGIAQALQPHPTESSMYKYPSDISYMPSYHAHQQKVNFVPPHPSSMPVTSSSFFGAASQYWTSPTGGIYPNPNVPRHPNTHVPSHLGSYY
# Summary of the method: (§1)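 Sequencing on an Illumina NextSeq500 followed washing, crosslinking with 0.1% formaldehyde, proximity ligation (BsaI/T4 ligase, 1 h, 37 °C) and PCR amplification of pools that had been incubated for 30 min at room temperature with 200 nmole of a random double-stranded 16-mer DNA library in Tris/NaCl/DTT/glycerol buffer. Each pool held DNA-barcoded human transcription factors, expressed in yeast as GST fusions and captured on glutathione beads, plus a tag-only sample. Binding signal is a hexamer's read frequency for a factor divided by its frequency in the tag-only sample.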
# ELK1 = molecular target: T2, ELK1 (Homo sapiens, UniProt P19419 1-428); settings: protein: recombinant; tags: N-terminal GST; dsDNA, one strand shown
# T2 sequence: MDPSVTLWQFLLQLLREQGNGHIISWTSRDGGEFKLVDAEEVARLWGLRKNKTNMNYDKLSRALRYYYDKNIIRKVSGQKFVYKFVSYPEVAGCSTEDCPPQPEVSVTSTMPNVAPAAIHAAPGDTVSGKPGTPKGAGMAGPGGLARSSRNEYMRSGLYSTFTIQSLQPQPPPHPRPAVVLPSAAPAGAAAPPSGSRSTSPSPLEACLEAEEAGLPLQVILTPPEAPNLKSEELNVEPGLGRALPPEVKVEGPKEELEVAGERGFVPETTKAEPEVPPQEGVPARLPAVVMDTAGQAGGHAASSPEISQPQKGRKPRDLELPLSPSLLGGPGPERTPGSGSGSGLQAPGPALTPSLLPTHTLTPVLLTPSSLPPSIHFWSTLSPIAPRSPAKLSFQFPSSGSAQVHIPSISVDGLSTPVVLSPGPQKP
# Summary of the method: as §1
# GABPA = molecular target: T3, GABPA (Homo sapiens, UniProt Q06546 1-454); settings: protein: recombinant; tags: N-terminal GST; dsDNA, one strand shown
# T3 sequence: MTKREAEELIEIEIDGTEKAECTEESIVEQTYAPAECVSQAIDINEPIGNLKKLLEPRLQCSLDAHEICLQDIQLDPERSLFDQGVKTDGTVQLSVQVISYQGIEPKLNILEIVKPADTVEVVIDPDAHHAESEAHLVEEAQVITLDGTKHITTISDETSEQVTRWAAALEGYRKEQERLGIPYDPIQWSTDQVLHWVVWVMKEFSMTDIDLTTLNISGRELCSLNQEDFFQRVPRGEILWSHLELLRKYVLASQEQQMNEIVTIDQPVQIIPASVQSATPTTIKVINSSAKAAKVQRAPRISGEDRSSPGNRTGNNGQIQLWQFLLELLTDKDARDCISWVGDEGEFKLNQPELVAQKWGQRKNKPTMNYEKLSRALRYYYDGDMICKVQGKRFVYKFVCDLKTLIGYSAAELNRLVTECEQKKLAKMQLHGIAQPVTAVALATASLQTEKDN
# Summary of the method: as §1
# ERG = molecular target: T4, ERG (Homo sapiens, UniProt P11308 1-479); settings: protein: recombinant; tags: N-terminal GST; dsDNA, one strand shown
# T4 sequence: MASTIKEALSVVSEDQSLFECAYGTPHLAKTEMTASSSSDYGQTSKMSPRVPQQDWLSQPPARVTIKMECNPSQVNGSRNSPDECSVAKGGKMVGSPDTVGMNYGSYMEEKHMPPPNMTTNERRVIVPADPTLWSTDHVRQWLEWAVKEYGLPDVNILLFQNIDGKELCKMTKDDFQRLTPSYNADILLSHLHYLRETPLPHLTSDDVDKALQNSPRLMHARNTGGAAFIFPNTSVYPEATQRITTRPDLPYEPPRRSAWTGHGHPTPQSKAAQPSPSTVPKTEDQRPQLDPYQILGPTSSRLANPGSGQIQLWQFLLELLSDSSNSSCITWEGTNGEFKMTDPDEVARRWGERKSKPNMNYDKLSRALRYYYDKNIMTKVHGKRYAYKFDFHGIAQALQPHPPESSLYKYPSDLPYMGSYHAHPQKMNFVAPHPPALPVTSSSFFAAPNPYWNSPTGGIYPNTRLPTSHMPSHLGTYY
# Summary of the method: as §1
# ELF1 = ELF1 (Homo sapiens, UniProt P32519 1-619); settings: protein: recombinant; tags: N-terminal GST; dsDNA, one strand shown
# Sequence of ELF1 (P32519 whole entry): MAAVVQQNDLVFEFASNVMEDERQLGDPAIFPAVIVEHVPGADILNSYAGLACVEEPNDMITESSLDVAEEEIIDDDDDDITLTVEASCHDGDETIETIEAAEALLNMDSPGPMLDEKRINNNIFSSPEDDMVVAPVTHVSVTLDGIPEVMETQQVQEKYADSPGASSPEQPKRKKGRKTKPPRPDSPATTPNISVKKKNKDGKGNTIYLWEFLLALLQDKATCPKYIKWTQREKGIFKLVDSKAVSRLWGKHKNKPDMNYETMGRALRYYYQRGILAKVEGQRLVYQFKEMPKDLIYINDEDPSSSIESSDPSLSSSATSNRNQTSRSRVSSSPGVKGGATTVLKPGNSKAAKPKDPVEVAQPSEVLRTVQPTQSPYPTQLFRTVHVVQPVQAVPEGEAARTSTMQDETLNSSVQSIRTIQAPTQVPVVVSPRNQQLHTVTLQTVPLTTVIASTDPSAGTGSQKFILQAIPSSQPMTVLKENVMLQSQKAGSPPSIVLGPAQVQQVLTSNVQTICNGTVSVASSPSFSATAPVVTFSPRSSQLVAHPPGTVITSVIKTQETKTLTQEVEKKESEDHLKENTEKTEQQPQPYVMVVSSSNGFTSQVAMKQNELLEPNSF
# Summary of the method: as §1
# EHF = molecular target: T5, EHF (Homo sapiens, UniProt Q9NZC4 1-300); settings: protein: recombinant; tags: N-terminal GST; dsDNA, one strand shown
# T5 sequence: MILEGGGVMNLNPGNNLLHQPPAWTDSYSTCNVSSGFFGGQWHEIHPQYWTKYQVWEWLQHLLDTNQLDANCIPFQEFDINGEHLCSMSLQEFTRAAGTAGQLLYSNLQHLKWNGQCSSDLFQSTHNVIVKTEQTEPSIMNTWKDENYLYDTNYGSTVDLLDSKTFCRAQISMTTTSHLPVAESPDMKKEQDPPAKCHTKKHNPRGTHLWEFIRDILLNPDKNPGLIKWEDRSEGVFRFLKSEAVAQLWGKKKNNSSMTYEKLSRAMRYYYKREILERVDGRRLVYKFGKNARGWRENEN
# Summary of the method: as §1
# SPI1 = SPI1 (Homo sapiens, UniProt P17947 1-270); settings: protein: recombinant; tags: N-terminal GST; dsDNA, one strand shown
# Summary of the method: as §1
# SPIB = SPIB (Homo sapiens, UniProt Q01892 1-262); settings: protein: recombinant; tags: N-terminal GST; dsDNA, one strand shown
# Sequence of SPIB (Q01892 whole entry): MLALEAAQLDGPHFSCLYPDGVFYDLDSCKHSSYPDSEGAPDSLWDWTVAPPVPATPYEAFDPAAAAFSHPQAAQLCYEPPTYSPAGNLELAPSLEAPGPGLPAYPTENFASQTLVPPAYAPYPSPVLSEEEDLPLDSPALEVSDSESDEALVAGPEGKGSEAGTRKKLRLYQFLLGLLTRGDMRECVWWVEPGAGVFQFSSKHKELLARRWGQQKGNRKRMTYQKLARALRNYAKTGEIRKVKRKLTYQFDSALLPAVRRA
# Summary of the method: as §1
# ELK3 = molecular target: T6, ELK3 (Homo sapiens, UniProt P41970 1-407); settings: protein: recombinant; tags: N-terminal GST; dsDNA, one strand shown
# T6 sequence: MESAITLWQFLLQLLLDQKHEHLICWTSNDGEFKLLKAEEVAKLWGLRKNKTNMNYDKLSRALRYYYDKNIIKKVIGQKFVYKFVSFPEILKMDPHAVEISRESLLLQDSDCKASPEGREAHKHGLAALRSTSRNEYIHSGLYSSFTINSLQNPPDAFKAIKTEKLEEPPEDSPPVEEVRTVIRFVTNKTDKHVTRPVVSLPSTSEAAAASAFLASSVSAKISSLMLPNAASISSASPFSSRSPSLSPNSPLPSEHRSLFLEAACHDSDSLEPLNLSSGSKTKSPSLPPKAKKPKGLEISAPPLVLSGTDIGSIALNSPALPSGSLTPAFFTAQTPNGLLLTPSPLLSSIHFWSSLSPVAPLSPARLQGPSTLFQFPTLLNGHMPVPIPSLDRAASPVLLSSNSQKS
# Summary of the method: as §1
# FEV = molecular target: T7, FEV (Homo sapiens, UniProt Q99581 1-238); settings: protein: recombinant; tags: N-terminal GST; dsDNA, one strand shown
# T7 sequence: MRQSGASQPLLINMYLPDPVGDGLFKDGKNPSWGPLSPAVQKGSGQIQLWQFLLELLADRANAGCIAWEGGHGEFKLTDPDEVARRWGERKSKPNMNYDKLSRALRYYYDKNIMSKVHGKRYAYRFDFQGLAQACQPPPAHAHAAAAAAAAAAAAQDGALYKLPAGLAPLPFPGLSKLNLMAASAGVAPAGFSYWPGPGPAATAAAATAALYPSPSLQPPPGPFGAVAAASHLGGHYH
# Summary of the method: as §1
# ETV5 = ETV5 (Homo sapiens, UniProt P41161 1-510); settings: protein: recombinant; tags: N-terminal GST; dsDNA, one strand shown
# Sequence of ETV5 (P41161 whole entry): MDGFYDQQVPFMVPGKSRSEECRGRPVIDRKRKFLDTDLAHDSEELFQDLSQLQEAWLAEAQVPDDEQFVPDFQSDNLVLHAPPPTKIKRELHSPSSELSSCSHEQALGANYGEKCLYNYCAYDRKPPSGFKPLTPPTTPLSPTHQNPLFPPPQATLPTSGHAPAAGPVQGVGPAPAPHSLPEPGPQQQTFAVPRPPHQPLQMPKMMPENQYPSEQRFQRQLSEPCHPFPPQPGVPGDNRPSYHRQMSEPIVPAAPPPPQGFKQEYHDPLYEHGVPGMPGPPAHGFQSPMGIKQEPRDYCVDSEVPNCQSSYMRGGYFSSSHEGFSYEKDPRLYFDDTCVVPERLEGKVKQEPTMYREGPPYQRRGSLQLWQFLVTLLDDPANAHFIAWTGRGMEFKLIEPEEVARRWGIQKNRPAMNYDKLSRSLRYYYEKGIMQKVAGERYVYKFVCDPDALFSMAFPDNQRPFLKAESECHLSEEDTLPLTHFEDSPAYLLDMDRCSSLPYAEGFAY
# Summary of the method: as §1
# HSF1 = HSF1 (Homo sapiens, UniProt Q00613 1-529); settings: protein: recombinant; tags: N-terminal GST; chain copies: 3; dsDNA, one strand shown
# Sequence of HSF1 (Q00613 whole entry): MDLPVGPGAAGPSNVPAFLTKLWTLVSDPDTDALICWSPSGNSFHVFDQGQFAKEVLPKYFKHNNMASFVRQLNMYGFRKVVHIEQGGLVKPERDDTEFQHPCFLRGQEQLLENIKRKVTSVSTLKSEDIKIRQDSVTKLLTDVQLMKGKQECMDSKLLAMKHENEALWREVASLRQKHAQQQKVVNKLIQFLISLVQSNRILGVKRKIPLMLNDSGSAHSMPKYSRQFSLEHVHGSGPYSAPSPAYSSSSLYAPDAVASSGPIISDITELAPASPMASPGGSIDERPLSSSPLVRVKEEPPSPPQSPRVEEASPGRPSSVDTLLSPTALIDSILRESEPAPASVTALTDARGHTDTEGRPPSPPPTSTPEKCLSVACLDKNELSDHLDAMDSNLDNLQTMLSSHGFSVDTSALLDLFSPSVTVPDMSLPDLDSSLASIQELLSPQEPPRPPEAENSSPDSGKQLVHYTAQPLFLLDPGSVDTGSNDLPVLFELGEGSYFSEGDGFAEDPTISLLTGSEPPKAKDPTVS
# Summary of the method: as §1
# SPIC = molecular target: T8, SPIC (Homo sapiens, UniProt Q8N5J4 1-248); settings: protein: recombinant; tags: N-terminal GST; dsDNA, one strand shown
# T8 sequence: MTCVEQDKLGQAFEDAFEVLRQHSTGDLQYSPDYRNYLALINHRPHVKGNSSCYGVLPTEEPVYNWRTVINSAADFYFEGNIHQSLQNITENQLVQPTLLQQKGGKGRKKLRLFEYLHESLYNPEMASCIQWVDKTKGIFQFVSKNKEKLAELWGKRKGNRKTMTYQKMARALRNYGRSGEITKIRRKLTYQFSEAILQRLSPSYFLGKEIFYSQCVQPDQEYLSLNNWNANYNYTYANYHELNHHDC
# Summary of the method: as §1
# ELF4 = ELF4 (Homo sapiens, UniProt Q99607 1-663); settings: protein: recombinant; tags: N-terminal GST; dsDNA, one strand shown
# Sequence of ELF4 (Q99607 whole entry): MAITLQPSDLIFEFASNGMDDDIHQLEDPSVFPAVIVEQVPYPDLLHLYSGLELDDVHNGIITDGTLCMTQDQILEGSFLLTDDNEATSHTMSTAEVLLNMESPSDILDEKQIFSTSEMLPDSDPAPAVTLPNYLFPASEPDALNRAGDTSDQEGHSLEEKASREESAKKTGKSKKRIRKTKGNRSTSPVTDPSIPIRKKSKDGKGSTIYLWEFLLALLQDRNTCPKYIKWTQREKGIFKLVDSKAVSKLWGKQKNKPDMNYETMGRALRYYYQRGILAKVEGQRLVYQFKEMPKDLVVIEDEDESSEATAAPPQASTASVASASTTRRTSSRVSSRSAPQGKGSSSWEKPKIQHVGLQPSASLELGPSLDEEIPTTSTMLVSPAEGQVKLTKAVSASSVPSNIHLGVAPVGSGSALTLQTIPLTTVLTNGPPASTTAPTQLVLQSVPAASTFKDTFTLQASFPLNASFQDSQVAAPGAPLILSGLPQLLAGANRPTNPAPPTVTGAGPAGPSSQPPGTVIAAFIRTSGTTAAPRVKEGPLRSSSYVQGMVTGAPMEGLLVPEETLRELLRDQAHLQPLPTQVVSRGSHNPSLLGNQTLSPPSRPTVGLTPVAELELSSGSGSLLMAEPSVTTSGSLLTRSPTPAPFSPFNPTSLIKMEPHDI
# Summary of the method: as §1
# ELK4 = molecular target: T9, ELK4 (Homo sapiens, UniProt P28324-2 1-405); settings: protein: recombinant; tags: N-terminal GST; dsDNA, one strand shown
# T9 sequence: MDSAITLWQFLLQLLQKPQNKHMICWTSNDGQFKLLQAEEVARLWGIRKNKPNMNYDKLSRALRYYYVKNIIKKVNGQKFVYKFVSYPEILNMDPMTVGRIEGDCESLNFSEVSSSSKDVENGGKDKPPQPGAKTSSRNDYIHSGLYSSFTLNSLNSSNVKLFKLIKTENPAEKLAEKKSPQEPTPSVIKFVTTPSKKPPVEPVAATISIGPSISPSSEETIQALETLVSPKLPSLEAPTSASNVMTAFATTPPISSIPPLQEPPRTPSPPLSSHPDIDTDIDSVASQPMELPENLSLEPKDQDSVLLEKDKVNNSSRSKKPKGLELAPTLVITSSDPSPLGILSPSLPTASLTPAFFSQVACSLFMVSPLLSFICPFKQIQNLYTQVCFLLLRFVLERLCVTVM
# Summary of the method: as §1
# ETV2 = molecular target: T10, ETV2 (Homo sapiens, UniProt O00321 1-342); settings: protein: recombinant; tags: N-terminal GST; dsDNA, one strand shown
# T10 sequence: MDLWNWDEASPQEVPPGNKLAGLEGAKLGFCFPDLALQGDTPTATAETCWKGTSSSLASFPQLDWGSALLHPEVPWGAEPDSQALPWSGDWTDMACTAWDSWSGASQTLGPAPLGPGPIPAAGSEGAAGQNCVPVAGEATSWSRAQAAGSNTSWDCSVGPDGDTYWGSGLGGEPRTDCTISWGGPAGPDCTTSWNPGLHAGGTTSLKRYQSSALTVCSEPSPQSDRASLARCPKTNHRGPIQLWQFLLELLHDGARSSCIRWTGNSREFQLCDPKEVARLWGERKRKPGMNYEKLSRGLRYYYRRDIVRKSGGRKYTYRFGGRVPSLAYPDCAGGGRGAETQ
# Summary of the method: as §1
# ELF3 = molecular target: T11, ELF3 (Homo sapiens, UniProt P78545 1-371); settings: protein: recombinant; tags: N-terminal GST; dsDNA, one strand shown
# T11 sequence: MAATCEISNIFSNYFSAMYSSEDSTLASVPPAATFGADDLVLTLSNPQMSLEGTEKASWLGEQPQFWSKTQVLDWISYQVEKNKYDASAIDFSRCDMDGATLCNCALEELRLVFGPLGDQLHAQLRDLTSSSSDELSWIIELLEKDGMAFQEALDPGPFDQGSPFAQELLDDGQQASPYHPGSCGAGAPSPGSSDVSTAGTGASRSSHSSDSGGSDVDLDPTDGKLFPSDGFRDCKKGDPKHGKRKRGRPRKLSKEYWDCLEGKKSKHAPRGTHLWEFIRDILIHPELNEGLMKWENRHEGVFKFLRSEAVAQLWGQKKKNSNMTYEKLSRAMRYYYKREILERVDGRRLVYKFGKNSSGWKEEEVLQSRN
# Summary of the method: as §1
# CRX = CRX (Homo sapiens, UniProt O43186 1-299); settings: protein: recombinant; tags: N-terminal GST; dsDNA, one strand shown
# Sequence of CRX (O43186 whole entry): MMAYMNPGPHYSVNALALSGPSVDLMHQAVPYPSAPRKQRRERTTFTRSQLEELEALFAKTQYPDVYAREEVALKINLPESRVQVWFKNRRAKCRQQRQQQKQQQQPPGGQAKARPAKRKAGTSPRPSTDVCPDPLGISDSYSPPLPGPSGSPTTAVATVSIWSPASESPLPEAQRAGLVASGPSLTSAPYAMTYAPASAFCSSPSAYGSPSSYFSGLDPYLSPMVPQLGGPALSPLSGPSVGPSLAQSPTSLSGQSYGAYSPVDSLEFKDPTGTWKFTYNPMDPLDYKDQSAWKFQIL
# Summary of the method: as §1
# ETV1 = ETV1 (Homo sapiens, UniProt P50549 1-477); settings: protein: recombinant; tags: N-terminal GST; dsDNA, one strand shown
# Sequence of ETV1 (P50549 whole entry): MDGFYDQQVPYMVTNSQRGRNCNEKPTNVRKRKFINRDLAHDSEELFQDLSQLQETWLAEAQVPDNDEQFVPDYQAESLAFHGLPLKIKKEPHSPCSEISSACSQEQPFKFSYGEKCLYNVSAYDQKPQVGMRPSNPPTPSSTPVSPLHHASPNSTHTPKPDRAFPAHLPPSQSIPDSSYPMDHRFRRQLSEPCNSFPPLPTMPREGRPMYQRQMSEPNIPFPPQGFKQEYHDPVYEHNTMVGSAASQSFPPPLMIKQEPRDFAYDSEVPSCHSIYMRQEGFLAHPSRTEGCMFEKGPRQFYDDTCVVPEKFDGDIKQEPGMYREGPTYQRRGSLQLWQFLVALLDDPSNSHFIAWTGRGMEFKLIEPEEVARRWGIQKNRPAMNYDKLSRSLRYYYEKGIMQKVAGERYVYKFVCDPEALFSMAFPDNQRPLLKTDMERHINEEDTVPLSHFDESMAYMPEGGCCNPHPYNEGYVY
# Summary of the method: as §1
sequence,measurement,setting,value
GCTCCA,binding signal,FLI1,"1.23 fold enrichment (6-mer frequency, TF over GST control)"
same,binding signal,ELK1,"1.17 fold enrichment (6-mer frequency, TF over GST control)"
same,binding signal,GABPA,"1.33 fold enrichment (6-mer frequency, TF over GST control)"
same,binding signal,ERG,"1.18 fold enrichment (6-mer frequency, TF over GST control)"
same,binding signal,ELF1,"1.2 fold enrichment (6-mer frequency, TF over GST control)"
same,binding signal,EHF,"1.19 fold enrichment (6-mer frequency, TF over GST control)"
same,binding signal,SPI1,"1.28 fold enrichment (6-mer frequency, TF over GST control)"
same,binding signal,SPIB,"1.3 fold enrichment (6-mer frequency, TF over GST control)"
same,binding signal,ELK3,"1.17 fold enrichment (6-mer frequency, TF over GST control)"
same,binding signal,FEV,"1.22 fold enrichment (6-mer frequency, TF over GST control)"
same,binding signal,ETV5,"1.23 fold enrichment (6-mer frequency, TF over GST control)"
same,binding signal,HSF1,"1.16 fold enrichment (6-mer frequency, TF over GST control)"
same,binding signal,SPIC,"1.08 fold enrichment (6-mer frequency, TF over GST control)"
same,binding signal,ELF4,"1.22 fold enrichment (6-mer frequency, TF over GST control)"
same,binding signal,ELK4,"1.24 fold enrichment (6-mer frequency, TF over GST control)"
same,binding signal,ETV2,"1.29 fold enrichment (6-mer frequency, TF over GST control)"
same,binding signal,ELF3,"1.21 fold enrichment (6-mer frequency, TF over GST control)"
same,binding signal,CRX,"1.01 fold enrichment (6-mer frequency, TF over GST control)"
same,binding signal,ETV1,"1.12 fold enrichment (6-mer frequency, TF over GST control)"
